Laboratory results: PubChem BioAssay AID1233 (SRMLSC, 2008)
Potency and affinity values are given separately. Activity calls are given as the source filed them.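 Rule for the calls: active = a dose-response curve fit returns a half-maximal inhibitory concentration, extrapolated values included; inactive = the fit returns no such concentration.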

These compounds were tested against HMG-CoA reductase [Enterococcus faecalis] (UniProt Q9FD70) (assay: class II HMG-CoA reductase inhibition potency – biochemical, Enterococcus faecalis, confirmation (AID 1233)). Conditions: purified E. faecalis HMGR, NADPH absorbance 340 nm kinetics; series mostly up to 100 µM.

outcome, inactive:
CN(C)CCCNC(=O)c1cc(C(=O)C2CCCCC2)c[nH]1
Cc1ccc2nc(-c3sc4nc(C)ccc4c3N)[nH]c2c1
O=C(CC1SCCNC1=O)Nc1ccc(F)c(Cl)c1 (stereo not drawn)
Cc1ccc(NC(=O)C(=O)NCc2ccc(/C=N/NC(=O)c3c(C)nc4cc(C)ccn34)o2)cc1
O=C(Nc1ccncc1)c1ccc(C(=O)Nc2ccncc2)cc1
COc1cccc(C(=O)CN2C3=NCCCN3c3ccccc32)c1
COCCN(C(=O)CNC(=O)c1cccs1)C(C(=O)NC1CCCCC1)c1ccco1 (stereo not drawn)
O=C(C1c2ccccc2C(=O)N2CCc3ccccc3C12)N1CCN(Cc2ccccc2)CC1 (stereo not drawn)
O=[N+]([O-])c1ccc(N/N=C/c2ccc(O)c(O)c2O)c(S(=O)(=O)N2CCOCC2)c1
CCCCC(=O)Nc1nnc(C2=COCCO2)o1
COc1ccccc1C(=O)NNC(=O)c1ccc(NC(=O)c2ccccc2)cc1
O=C(Cn1cccc1C(=O)c1ccccc1)NCc1ccco1
O=C(COc1ccccc1C(=O)N/N=C\c1ccc(O)c(O)c1)N/N=C/c1ccc(O)c(O)c1
CCOC(=O)c1c(C)oc2c1c(C=NCCO)c(O)c1ccccc12
CC(=O)Nc1cccc(NC(=O)CSc2ccc(-c3cccnc3)nn2)c1
CCCCNC(=O)c1ccccc1NC(=O)CCSc1ccccc1
Cc1cccc(OCC(=O)NNC(=O)CCc2ccccc2)c1
NS(=O)(=O)c1ccc(CCN=C(NS(=O)(=O)c2cccs2)c2ccccc2)cc1
CCOc1ccc(S(=O)(=O)N(C)CCO)cc1-c1nc2c(C(C)(C)C)nn(C)c2c(=O)[nH]1
Cn1nc([N+](=O)[O-])nc1Sc1nnnn1-c1ccc(C(=O)O)cc1
C=CCOc1ccc(Br)cc1CNC(C)(C)C
Cc1ccc2nsnc2c1N
O=C(NCCCN1CCOCC1)c1cn(-c2ccccc2)nc1-c1cccs1
COC(=O)CSc1ncc(C#N)c(N)n1
CCCNC(=O)c1cc2c(C(F)(F)F)nn(C)c2s1
COc1ccc(-c2c(N)n[nH]c2C)cc1OC
C/C(=N\Nc1ccc(C(=O)O)cc1)c1ccc(-n2ccnc2)cc1
Cc1cccnc1NC(=O)Cn1nc([N+](=O)[O-])cc1C
CC(C)CNC(=O)CSc1ccc(Cl)cc1
O=C(NCc1cccs1)c1cc2c(s1)CS(=O)(=O)C2
O=C(NCc1ccc2[nH]c3c(c2c1)CCCC3)c1ccc(S(=O)(=O)N2CCCC2)cc1
CCc1nc(N)nc(N)c1-c1ccc(Cl)cc1
O=c1c(OC2OC(CO)C(O)C(O)C2O)c(-c2ccc(O)c(O)c2)oc2cc(O)cc(O)c12 (stereo not drawn)
O=C(O)C1CCCNC1 (stereo not drawn)
CCN(C(=O)Cn1cc(C(F)(F)F)ccc1=O)c1c(N)n(Cc2ccccc2)c(=O)[nH]c1=O
CN(C)C(CNC(=O)CCOc1ccccc1)c1ccco1 (stereo not drawn)
COc1ccc(C(=O)/C=C/c2ccc(N3CCCCC3)c([N+](=O)[O-])c2)c(OC)c1
Cc1ccc(NC2=C(N3CCOCC3)C(=O)c3ccccc3C2=O)cc1
